Tested on: VDR:RXRa (NR concentration 270 nM, RXRa partner concentration 90 nM)
Experiment: PBM binding z-score (relative to random genomic background probes); higher = stronger binding; sequences stand for … in GC…GCGATTGACAGCGTAGAATGAAGG
Procedure: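 Protein-binding microarray (Agilent 4x180K custom design, double-stranded 60-nt probes: 5' GC cap, 34-nt variable region, 24-nt constant primer region; full probe sequence given). Purified or IVT nuclear receptor:RXRα heterodimers (3:1 NR:RXRα, mostly 270:90 nM) or homodimers were incubated for 1 h in PBS with 2% milk and no ligand, then detected with Alexa488 antibodies. Fluorescence from o1-orientation probes (~5 replicates averaged) was converted to z-scores against 500 random hg19 background probes. Variable regions are seed direct-repeat (DR0–DR5) sites, all their single-nucleotide variants and half-site ablations.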

Sequence	PBM binding z-score
CGTCCAAGGTCAGAGAGGTCAGTGATTGCCGAGT	7.23
TCATATAGGTAAATGCTAGGTGAAGGTCCGATCT	0.873
TAGCCTAGGTCATTCAGAGGCCAGTATAGAAAGC	2.84
TCTTGTAGATCAGCAGGTTACGAAAGCTGGCCAA	-0.0746
TCATATAGGCAAATGCTAGGTGAAAGTCCGATCT	0.571
CGTAGCAGGCCAGGGTCACTCAAGCATTTCGCTT	2.59
GCGACTGGGGCATCAGCAGGATACCATAACTTAA	-0.816
CGTCCAAGGTCAGAGAGGTCAGTAAATGCCGAGT	7.22
TCTTGTAGATCAAAGGTTACGAAAGCCGAAGCCT	1.6
CTACCAAGGTGAACAAGGTCGTTGTTTACTATTC	6.2
CCGAGTAGGTTATGGGGCATTCTGGCAACGGTGA	-0.0151
TCATATAGGTAAGAGGTGAAAGTCGGTGTGGTAA	1.33
CGTCCAAGGTCATAGGAGGCCAGTGAAGACAGAT	4.93
CCCTACGGGTCACGAGGTTATAGCACGACGAGCG	5.13
AGTCAAAGTTCCTCTAGGTAACGTAAGATATGCT	0.145
GCTTGTAAATCAAGGTTAAGAAAGACTAAGCTAA	0.379
CAGACTAGGTCACGAAAGGTCAAAGTCGAATGAC	6.8
ATCTCTAGGTAACAAGTTCAATGAAAGAGAGGAC	2.67
TAGCCTAGGTCATTCAGGGCCCAGTATAGAAAGC	2.8
ACCTCTAGGTAAAAGTTCAGTGAATCCCGAGGAT	0.859

Sequence	PBM binding z-score
CCTACTGGGCCACAAAAGGTCATTGATTCAGTGA	3.98
GCTAGCAGGCCATTTGGGTCAGTCAATGACGGGC	0.157
CATACTGGGCCATTCAGAGGTCATTGATCATATG	4.15
ATATGTAGGTTACATCCGGGTCATTCCGGCTATG	3.88
AGTCAAAGTTCATCGAGGTAACGTAAGATATGCT	6.17
GCTGGTAGGTCAACTGATGGTCAGCTAAAGCTCG	2.01
CCTGCTAGGTCATGGTCAGCTAATCTACAGTATG	1.7
TTACCAAGGTGAAGGTCGTCGATCCCTCTGTAGA	1.09
ATATGTAGGTTATTGGGTCATTCAGTTTGCGCAT	4.55
CGTCAAAGTTGAACTAAGGTAACGTAAAGCACGC	1.43
TCATATAGGTAAATGCTAGGTGAAAGACCGATCT	0.73
ATACCAAGGTGATCGTGAGGTTGTTGATACTAAC	0.679
GCTTACCGGTCAAAGGTTATAGCATGAATAGAAT	2.81
CCTTACGGGTCACTCCAGGTTAGAGCATCGGAGT	3.65
CCTAGCAGCCCAATCTGGGTCACTCAAGGCTTGA	0.11
GCTCGGAGGACAGGGTCAGAGCTTTGTCCGTAGA	1.08
CAAACTGGGTCACAGAGGTCAAAGTCCGTGCGTA	7.58
CATACTGGGCCATCAGGTCATTGATATCAACGTT	2.28
CGAACTAGGTCAGAATAGGACAGTGAAGGATGAT	0.491
ATATGTAGGTGAGCTGGGGTCATTCAGACTAGGC	5.66

Source: the supplement of paper PMC6555819
